About 1,400 (4.5%) of roughly 31,000 sequences were called active.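 The calls were made as follows: active = median seed-adjusted z-score above 1 or below -1; inactive = the rest.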 Shown is part of a subset that was picked to be rich in actives.

Drawing on PubChem BioAssay AID1347426 (Functional Genomics Laboratory (NCATS/FGL), 2020), this text covers median seed-adjusted z-score for 108 sequences.

A short description of this test: Novel Modifiers of Survival Motor Neuron (SMN) Protein: Gene Identification via Genome-wide siRNA Screen.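 Also: luminescence tracks full-length SMN protein made from the SMN2 reporter.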 Particulars: HEK293T SMN2-luciferase reporter, siRNA knockdown, 72 h; actives lie on both sides. The method in brief:
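Each of three siRNAs per gene is reverse-transfected (1 pmol) into reporter HEK293T cells whose luciferase output tracks SMN protein level. After 72 h culture, ONE-Glo luminescence is control-normalized, log10-transformed and MAD-standardized; Common Seed Analysis deprioritizes seed-driven hits.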
On the technique in general: Reporter assays use an easily measured gene product as a stand-in for the process of interest.
With ACAAGUUCUUGGAGCCUUATT against ATP1B2, the median seed-adjusted z-score is -0.185 (inactive). The result for CGGUACUACCCAAACGUCATT against APOBEC3D reads -0.0215 (inactive); that for AGGAGAUCGUCGACCUGGUTT against TUBA3C, -0.0806 (inactive); that for CUAUGGACUUCAUCGCUUUTT against EEF1E1, -1.45 (active). The result for GCAUUAGUCUGACAGUACATT against MRGPRX3 reads -0.175 (inactive); that for GGCUUUGAGCAUAAGAUCATT against MAP3K10, 0.201 (inactive). The result for CCAUGUUCAGUUCCAAGGATT against CORO1A reads 0.569 (inactive). GGCUAACAAUUUGUCCAGUTT against SEC22B: the median seed-adjusted z-score was -0.106 (inactive).

Take GGUAAAGGGAAGUAACUAUTT against SLC2A13: the median seed-adjusted z-score was -0.0451 (inactive).

On to ACGCAACCCUCAACAGCUCTT against UTS2R, for which the median seed-adjusted z-score is 0.0819 (inactive). The result for GCAUCGGGAAUAAAAUUUATT against LSM2 reads -1.48 (active); that for GCUACGAUCACAUUACGAATT against JARID1D, 0.293 (inactive). The result for CAGUAUACCAUCUAACAGATT against CNTN1 reads -0.796 (inactive); that for GGCUCUUGGAAUAACUGAATT against SERPINI1, 0.127 (inactive); that for GAGGUAAGAUGGAUGAAGATT against ACSM1, 0.658 (inactive). Take GAAGCAGUGCCAAUGAACATT against TCEB2: the median seed-adjusted z-score is 1.28 (active). The result for GCUCAGUUCUCGUCAAGGATT against ARIH2 reads 0.0449 (inactive); that for GAGUGGGCGUGGAUAGAAATT against PSMC2, -1.96 (active); that for CCCUCACUAUCACGGUUAATT against ATP6V1B2, 0.24 (inactive). The result for GCAACAUGCAGAUAGGUUATT against PHF14 reads 0.354 (inactive); that for CAACAACUAUGACCCAGGATT against CHRNE, 0.349 (inactive).

Take GACCUGCUCUGUAACCUCATT against NAALADL1: the median seed-adjusted z-score was -0.0444 (inactive).

With GCAGCUGAGUUCUACAAGATT against RAG1, the median seed-adjusted z-score was -1.35 (active). The result for GGACUACACGUACUUCUCATT against KIRREL3 reads -0.206 (inactive). The result for GGCCUUACGGGUGUAGUAATT against ZNF419 reads 0.0405 (inactive). The result for CAGCUAUACAGGAAUUAUUTT against SLC25A16 reads 0.0479 (inactive). For the sequence CAUACUUUUUGGAUAGACATT against MTX1, the median seed-adjusted z-score was -0.159 (inactive). The result for GGAUGUCGGCAACACGGAATT against MYBPC3 reads 0.304 (inactive); that for GCCUGUGAAGUGAACCUGATT against TMPRSS6, 1.29 (active); that for GCCUCAGAAUUUAAUCAAATT against ALB, -0.153 (inactive).

For CAAGAUCUAUGAUAAGGAUTT against GUCA1B, the median seed-adjusted z-score was 0 (inactive). Regarding CUACUGGAGCAACACUGUATT against NDUFA4, the median seed-adjusted z-score was 0 (inactive). The result for CAAAACAGACCGAAAGAAATT against DBX2 reads 0.244 (inactive); that for GUGCUAAAGAUCAUUGAUATT against TRIM32, 0.109 (inactive).

Turning to GGAUUAAUCCACGAAUUGATT against EGF, the median seed-adjusted z-score is 0.00831 (inactive).

For CUUCAAAGGUGACAAGUAUTT against MMP24, the median seed-adjusted z-score was -1.28 (active).

As for ACAACCCUCUUAAAACUAATT against IGF2, the median seed-adjusted z-score was -0.0306 (inactive). As to GACAGGUACUUCUAAGUCATT against AHSA1, the median seed-adjusted z-score was 0.489 (inactive). The result for CCGCGAAGAUGUUAGCAUUTT against PRSS12 reads 0.119 (inactive). The result for CCUUACGAAUCAUAAGAUATT against ZNF708 reads 0.0562 (inactive); that for GAAGUGUUAUGUAAGGAGATT against EPHX2, 0 (inactive); that for GACCUGGGCUUAGACAGUUTT against NDUFAB1, -0.282 (inactive).

For the sequence GGAAGGCAUUACUCACUUATT against SIRT3, the median seed-adjusted z-score is -0.341 (inactive). The result for GCGGAAAGGUGGACUUUGATT against CABP2 reads 0.323 (inactive). The result for ACCACGCAUUAAAACCAAATT against PRKCE reads 0.568 (inactive); that for CGAGUUUGCUUGGUCAGAATT against SF3B1, -3.65 (active). Regarding GCAAUCGGGUGGUAUCAUATT against COPS5, the median seed-adjusted z-score is -0.124 (inactive). The result for GGAACUACCAUGCAGGCUATT against ATP6V0B reads 0 (inactive); that for CACUUACCAAGGAUACCAATT against PHC2, 0.177 (inactive); that for GGAUAAACCUAUGCAUACATT against CCNF, -0.435 (inactive). The result for GGAAUGAUACCAUACCGAATT against NUP93 reads 1.01 (active).

For the sequence CAUGAACAGUUUAUCGUAATT against FMR1, the median seed-adjusted z-score is 0.504 (inactive). Take GAUGAUUCGUUGGUAUCUATT against GRIA2: the median seed-adjusted z-score was -1.02 (active). The result for CCACCACAGAUUUUCCUAUTT against CD300A reads -0.414 (inactive); that for CUCUUUCAAGUAUGAGACATT against INHA, 0.231 (inactive).

With GGAAAUUCAGGUACGGAUATT against ADAMTS4, the median seed-adjusted z-score is -0.0153 (inactive).

As for GCAUAUGAUUUUAUGGUAATT against FBXW7, the median seed-adjusted z-score was 0 (inactive). The result for GGAUAACACUAAGUUUAGATT against SFRS1 reads -1.66 (active); that for AAAGAAUCAUUGUGAAAGATT against PARVA, 0.0852 (inactive); that for GGCUAGUGAUCGACCGUAATT against FADS1, -0.905 (inactive). As for GCACCAACCUGACCUGUCATT against CD33, the median seed-adjusted z-score is -0.355 (inactive).

GCCUGGUACUACUAGCUUUTT against TRPC5: the median seed-adjusted z-score is -1.14 (active). Consider GCAUCGACAUGUCCUGGGATT against PUF60, for which the median seed-adjusted z-score was 2.26 (active). With GUCGAGUUGUAUCGCAUUATT against COX4I1, the median seed-adjusted z-score was -0.39 (inactive).

Consider CACCUACUGUGAUGACAGATT against EPAS1, for which the median seed-adjusted z-score is -0.166 (inactive).

For the sequence GGAACGGGCUGGAGUUAAATT against FUBP1, the median seed-adjusted z-score is -1.52 (active). The result for GAAUGCUCCUUUACCAGAATT against GRB10 reads -0.0341 (inactive); that for CCUUCUACAACACCAAGAATT against AGPAT2, 0.38 (inactive). The result for GACUGGGUCUGGUAAAACATT against DHX15 reads 1.36 (active); that for GAGAUGAACGUGUAAAGAATT against CIR, -0.197 (inactive); that for CAGUCAACCUGAUUUGAGATT against SOX7, -0.387 (inactive).

With CUUCGUAUGUUUACAAGAATT against GUCY2C, the median seed-adjusted z-score is -0.0181 (inactive). In the case of CAAUAUGAAGGUCGAAUUATT against TPR, the median seed-adjusted z-score is -1.03 (active). Turning to CAAUGGUACCUAUGACUAUTT against ALG3, the median seed-adjusted z-score was -0.446 (inactive). For GGUCAAAUCAGCAAAGGUUTT against RNF25, the median seed-adjusted z-score was -0.0826 (inactive). The result for GGCCGUCAGUAAUACAUCUTT against ZBTB33 reads 0.164 (inactive); that for CCCUACCAACAUUAAGUAUTT against CLDN7, 0.0208 (inactive); that for CCUUGGAGGAGAUCGCUGATT against TEKT2, -0.349 (inactive). The result for CAACGGCUCUUAGACCACATT against SPRY4 reads -1.23 (active); that for GAGCUGACGUGUACUCAUATT against USP5, 0.596 (inactive). As for GGUUAAAGGUUAUGGUCCATT against PROSC, the median seed-adjusted z-score is 0.173 (inactive). The result for GCUUCGUGCUAGAUAAAGATT against NOP14 reads -0.344 (inactive); that for CUAUGAUUAUAGCCGGGUATT against PTPN22, -0.0843 (inactive); that for GGUUCUUCCCGUUGUCUUUTT against TOMM22, 0.486 (inactive). The result for GCCUAUCAAUUGUUCGGGATT against TTF1 reads 1.76 (active); that for GGAUAUGAGUUACAUGACATT against GALNT5, -0.279 (inactive).

Consider GUAUCCAUGUGCAUUUUAATT against NT5E, for which the median seed-adjusted z-score is 0.199 (inactive). As to GGACUUUAUUCGGAAGCUUTT against DAPK2, the median seed-adjusted z-score was 0.268 (inactive). The result for GCACUACGGACCAUAGUUATT against NRF1 reads 0.608 (inactive); that for GAAAUAUACUUCAGAUUCATT against SP2, -0.617 (inactive). The result for CCAAAGAACUUAAGGAUUUTT against NEURL2 reads 1.39 (active). With AGGUGAUGUCGGUCGGAGATT against RAB24, the median seed-adjusted z-score is 0.123 (inactive). The result for CCAUCGAUGAUGACUGUAATT against ETFB reads 0.0669 (inactive); that for GCAUCCGUGGAAAUGGUUATT against ASNS, -1.1 (active); that for CUCUGAACCAAAUCGUUUATT against DPP8, -0.0209 (inactive). For the sequence GCAAUAGUCAGGAGCGAUATT against PPP1R10, the median seed-adjusted z-score was 1.41 (active). The result for CGAGAGGGCUGUUUCCAAATT against LIMS3 reads -0.078 (inactive). The result for GGAGUUCGAUGAGACAACATT against FABP3 reads -0.0786 (inactive); that for GGAACAUCAUUCUACCCAATT against KIF15, -0.873 (inactive); that for GGUAAUAAAUGGGUUGGAATT against PTGR2, 0.14 (inactive). Consider GAUUGAUAGAAGCACCCUATT against DCC, for which the median seed-adjusted z-score was 0.303 (inactive).

As for CCACGUGUUUCAAAGCAGATT against GPR172B, the median seed-adjusted z-score is 0.184 (inactive). The result for GGACAUUCUAGAGAAAGAATT against SUPT5H reads -4.02 (active). As for CAGCAGACGUAAAAAUUCATT against MSX2, the median seed-adjusted z-score was -0.406 (inactive). For the sequence GCUGCAUUGUGGGUGAUGATT against PTGIR, the median seed-adjusted z-score is -0.0806 (inactive). The result for CAGUUAUACUCAGAAGAGATT against ZNF155 reads 0.698 (inactive). The result for GACUACCAGUUGAUCAUGUTT against TTBK1 reads 0.00054 (inactive); that for GGGUGUAAUUCAUAAGGGUTT against PSMD1, -1.61 (active).
